Results with a measured potency or affinity are listed apart.
Assay: Shn3 transcript knock-down in Clone20 cells – cell-based, qPCR, cherry-pick, dose response (AID 743415)
Conditions: Shn3 mRNA qPCR, overnight; series mostly up to 35 µM; relative Shn3 expression (fraction): at the top concentration;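 active = compounds lowering Shn3 expression whose fitted half-maximal concentration is at most twice the top valid dose; inconclusive = flat partial decrease or an invalid curve fit; inactive = the rest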

Relative Shn3 expression (fraction), inactive:
CCN(CC)S(=O)(=O)c1ccc(S(=O)(=O)Nc2c(C)nn(C)c2C)cc1 1.13, CCOC(=O)c1oc2ccc(S(=O)(=O)n3nc(-c4ccc(OC)cc4)cc3N)cc2c1C 1.18, CCOC(=O)C1CCCN(S(=O)(=O)c2ccc(S(=O)(=O)N3CCCC3)cc2)C1 (configuration not stated) 0.904, Cc1nc2ccccc2cc1OCc1ccc(F)cc1 1.29, Cc1cccc(NS(=O)(=O)c2ccc(C3CCCCC3)cc2)c1 2.21, Cc1onc(-c2ccccc2Cl)c1C(=O)N(C)C1CCCCC1 1.02, CC(=O)Nc1ccc(OCC(=O)Nc2ccc(Cl)c(S(=O)(=O)N3CCOCC3)c2)cc1 0.846, O=C(Cn1cnc2ccccc21)Nc1cccc(S(=O)(=O)N2CCCC2)c1 0.958, CCCCOCCCNc1ncnc2c1[nH]c1ccccc12 1.63, CNc1ccccc1C(C)(C)c1cc(-c2cccc(OC)c2)no1 1.16, Cc1ccc(NC(=O)c2cc(S(=O)(=O)NCCC3=CCCCC3)ccc2F)cc1F 1.86, c1ccc(CNc2ncnc3scc(-c4cccs4)c23)nc1 0.593, COc1ccc(NS(=O)(=O)c2ccc(OC)c(N(C)S(=O)(=O)c3ccc(Cl)cc3)c2)cc1 1.23, c1ccc(-c2noc(-c3ccc4ccccc4c3)n2)nc1 0.683, CC1Cc2cc(S(=O)(=O)N3CCN(c4ccc(Cl)cc4)CC3)ccc2N1C(=O)C1CC1 (configuration not stated) 1.16, CCCCNc1cc(C)nc(NCc2ccccc2)n1 3.52, Cc1ccccc1C(=O)N1CCN(c2ccc(NC(=O)CSc3ccc(Cl)cc3)cc2)CC1 2.02, CN(c1ccccc1)S(=O)(=O)c1cccc(NC(=O)CSc2nncs2)c1 1.14, CC(C)(C)C(=O)Nc1cc2nn(-c3ccccc3)nc2cc1Cl 0.982, CC(=O)N1c2ccc(S(=O)(=O)N3CCC(C(=O)N4CCN(c5cccc(C(F)(F)F)c5)CC4)CC3)cc2CC1C (configuration not stated) 1.22, COc1ccc(C(=O)Nc2nc3ccccc3s2)c(OC)c1 0.722, Cc1cccc(-c2noc(CN(C(=O)C(c3ccccc3)c3ccccc3)C(C)C)n2)c1 1.16, Cc1ccc2c(c1)nnn2C1CCN(S(=O)(=O)c2ccc(C(=O)N3C(C)CCCC3C)cc2)CC1 (configuration not stated) 1.29, Cc1ccc(CNC(=O)c2cc3c(C)nc4ccccc4c3o2)cc1 1.06, Cc1ccc(-c2nc3ncccc3o2)cc1NC(=O)c1sc2ccccc2c1Cl 1.22, CCOC(=O)c1cn(CC(=O)Nc2cccc(Cl)c2C)nn1 0.955, COc1cccc(-n2c(C)nc3c(cnn3-c3ccc(Cl)cc3)c2=O)c1 1.26, CCC(C)c1ccc(S(=O)(=O)N2CCN(C(=O)c3ccc(Cl)c(S(=O)(=O)N4CCOCC4)c3)CC2)cc1 (configuration not stated) 1.15, COc1ccc(CC(=O)Nc2ccncc2Cl)cc1 0.966, Cc1ccnc(SCC(=O)Nc2sc3c(c2C#N)CCCC3)n1 1.33, COc1ccc(OC)c(NC(=O)CN(Cc2ccc(F)cc2)C2CCCCC2)c1 1.71, O=C(Nc1nc(-c2ccccc2)cs1)C1CCCCN1S(=O)(=O)c1ccccc1 (configuration not stated) 1.36, Cc1ccc(-c2csc(N3CCC(NS(=O)(=O)c4ccc5c(c4)OCCO5)CC3)n2)cc1 1.51, CCn1cc(CN(C)S(=O)(=O)c2ccc3ccccc3c2)c(C)n1 1.25, Oc1ccc(-c2n[nH]c(C(F)(F)F)c2-c2ccccc2)c(O)c1 1.47, CCOc1ccc(Cn2nnc(C(=O)Nc3cc(OC)cc(OC)c3)c2N)cc1 1.13, CC(Sc1nc2ccccc2c(=O)n1C)C(=O)N(C)C1CCCCC1 (configuration not stated) 1.25

Reference: PubChem BioAssay AID743415 (Broad Institute, 2014)
